From paper PMC4081100, “A DNA-binding-site landscape and regulatory network analysis for NAC transcription factors in Arabidopsis thaliana”

How the values were obtained:
Assay in all cases: universal protein binding microarray (PBM); transcription factors of Arabidopsis thaliana; high values mean tight binding
GST-NTL6(1-168) = GST-NTL6(1-168) (Arabidopsis thaliana, UniProt Q9SCK6 1-168); conditions: protein: recombinant; tags: GST; chain copies: 2; dsDNA, one strand shown
In short: (§1)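 GST-tagged NAC-domain, full-length or DNA-binding-domain proteins were induced in cells, with zinc acetate added for zinc-finger proteins. They were purified on glutathione–Sepharose 4B and quantified by A280 or anti-GST western blot. Each was applied at 200 to 500 nM final, in duplicate, to custom all-10-mer Agilent 4 × 180K arrays made double-stranded by primer extension, with gapped and ungapped 8-mers scored. Binding is the normalised enrichment score (E-score).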

GST-ANAC055(1-171) = biological target: T1, GST-ANAC055(1-171) (Arabidopsis thaliana, UniProt Q9LDY8 1-171); conditions: protein: recombinant; tags: GST; chain copies: 2; dsDNA, one strand shown
T1 sequence: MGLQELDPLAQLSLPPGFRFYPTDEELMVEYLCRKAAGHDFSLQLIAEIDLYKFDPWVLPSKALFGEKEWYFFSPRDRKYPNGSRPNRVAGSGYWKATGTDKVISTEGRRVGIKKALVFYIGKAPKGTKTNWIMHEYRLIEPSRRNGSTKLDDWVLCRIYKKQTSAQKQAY
In short: as §1

GST-ATAF1 NAC domain = biological target: T2, GST-ATAF1 NAC domain (Arabidopsis thaliana, UniProt Q39013 7-158); conditions: protein: recombinant; tags: GST; chain copies: 2; dsDNA, one strand shown
T2 sequence: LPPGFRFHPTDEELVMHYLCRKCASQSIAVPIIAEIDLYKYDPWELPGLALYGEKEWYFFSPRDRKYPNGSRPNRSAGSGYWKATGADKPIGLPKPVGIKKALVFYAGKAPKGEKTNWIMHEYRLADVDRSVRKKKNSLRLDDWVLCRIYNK
In short: as §1

[1] = biological target: T3, GST-ANAC092(1-285) full length (Arabidopsis thaliana, UniProt Q9FKA0 1-285); conditions: protein: recombinant; tags: GST; chain copies: 2; dsDNA, one strand shown
T3 sequence: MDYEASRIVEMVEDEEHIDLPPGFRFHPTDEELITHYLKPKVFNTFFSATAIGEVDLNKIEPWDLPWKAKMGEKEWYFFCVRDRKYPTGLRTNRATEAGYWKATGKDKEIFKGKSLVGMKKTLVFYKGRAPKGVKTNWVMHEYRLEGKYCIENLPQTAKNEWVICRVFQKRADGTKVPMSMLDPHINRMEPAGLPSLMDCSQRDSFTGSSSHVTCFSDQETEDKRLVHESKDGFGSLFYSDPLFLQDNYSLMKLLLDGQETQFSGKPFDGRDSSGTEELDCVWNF
In short: as §1

GST-NST2(1-184) = biological target: T4, GST-NST2(1-184) (Arabidopsis thaliana, UniProt Q9M274 1-184); conditions: protein: recombinant; tags: GST; chain copies: 2; dsDNA, one strand shown
T4 sequence: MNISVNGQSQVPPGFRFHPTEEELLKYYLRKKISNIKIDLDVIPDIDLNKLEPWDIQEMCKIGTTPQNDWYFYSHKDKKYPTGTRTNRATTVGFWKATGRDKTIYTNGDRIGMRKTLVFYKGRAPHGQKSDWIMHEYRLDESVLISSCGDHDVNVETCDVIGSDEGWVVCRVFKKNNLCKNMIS
In short: as §1

GST-SND1(1-203) = biological target: T5, GST-SND1(1-203) (Arabidopsis thaliana, UniProt Q9LPI7 1-203); conditions: protein: recombinant; tags: GST; chain copies: 2; dsDNA, one strand shown
T5 sequence: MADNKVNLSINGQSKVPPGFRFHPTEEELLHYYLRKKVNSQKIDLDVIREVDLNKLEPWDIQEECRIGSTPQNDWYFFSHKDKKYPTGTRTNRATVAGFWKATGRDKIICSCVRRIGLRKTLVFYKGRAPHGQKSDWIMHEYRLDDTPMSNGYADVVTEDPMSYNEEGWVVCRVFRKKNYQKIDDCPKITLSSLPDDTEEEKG
In short: as §1

GST-VND3 NAC domain = biological target: T6, GST-VND3 NAC domain (Arabidopsis thaliana, UniProt Q9FH59 12-162); conditions: protein: recombinant; tags: GST; chain copies: 2; dsDNA, one strand shown
T6 sequence: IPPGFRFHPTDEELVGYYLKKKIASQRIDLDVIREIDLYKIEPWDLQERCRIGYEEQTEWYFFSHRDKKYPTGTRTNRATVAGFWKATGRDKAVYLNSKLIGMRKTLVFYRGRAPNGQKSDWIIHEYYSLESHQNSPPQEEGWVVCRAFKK
In short: as §1

GST-VND7 NAC domain = biological target: T7, GST-VND7 NAC domain (Arabidopsis thaliana, UniProt Q9C8W9 9-158); conditions: protein: recombinant; tags: GST; chain copies: 2; dsDNA, one strand shown
T7 sequence: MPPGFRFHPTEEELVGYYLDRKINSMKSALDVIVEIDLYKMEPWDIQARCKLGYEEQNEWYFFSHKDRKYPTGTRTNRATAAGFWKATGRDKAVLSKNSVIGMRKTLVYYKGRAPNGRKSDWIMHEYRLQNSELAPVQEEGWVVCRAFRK
In short: as §1

GST-ANAC092(1-176) = biological target: T8, GST-ANAC092(1-176) (Arabidopsis thaliana, UniProt Q9FKA0 1-176); conditions: protein: recombinant; tags: GST; chain copies: 2; dsDNA, one strand shown
T8 sequence: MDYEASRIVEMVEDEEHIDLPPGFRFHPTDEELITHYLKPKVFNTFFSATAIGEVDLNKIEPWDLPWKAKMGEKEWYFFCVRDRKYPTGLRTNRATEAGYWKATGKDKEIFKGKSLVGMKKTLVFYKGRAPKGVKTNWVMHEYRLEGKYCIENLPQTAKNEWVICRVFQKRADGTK
In short: as §1

GST-NAP(1-166) = biological target: T9, GST-NAP(1-166) (Arabidopsis thaliana, UniProt O49255 1-166); conditions: protein: recombinant; tags: GST; chain copies: 2; dsDNA, one strand shown
T9 sequence: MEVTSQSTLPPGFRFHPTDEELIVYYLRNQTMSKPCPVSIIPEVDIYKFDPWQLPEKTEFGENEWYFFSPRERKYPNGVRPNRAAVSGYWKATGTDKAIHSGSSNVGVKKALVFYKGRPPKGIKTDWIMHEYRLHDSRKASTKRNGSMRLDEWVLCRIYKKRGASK
In short: as §1

GST-NTL8 NAC domain = biological target: T10, GST-NTL8 NAC domain (Arabidopsis thaliana, UniProt Q9XIN7 14-156); conditions: protein: recombinant; tags: GST; chain copies: 2; dsDNA, one strand shown
T10 sequence: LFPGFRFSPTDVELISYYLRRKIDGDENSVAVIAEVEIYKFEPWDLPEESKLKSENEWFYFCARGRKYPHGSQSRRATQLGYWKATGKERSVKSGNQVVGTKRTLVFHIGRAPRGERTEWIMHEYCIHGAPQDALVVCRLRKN
In short: as §1

GST-ANAC019 NAC domain = biological target: T11, GST-ANAC019 NAC domain (Arabidopsis thaliana, UniProt Q9C932 14-162); conditions: protein: recombinant; tags: GST; chain copies: 2; dsDNA, one strand shown
T11 sequence: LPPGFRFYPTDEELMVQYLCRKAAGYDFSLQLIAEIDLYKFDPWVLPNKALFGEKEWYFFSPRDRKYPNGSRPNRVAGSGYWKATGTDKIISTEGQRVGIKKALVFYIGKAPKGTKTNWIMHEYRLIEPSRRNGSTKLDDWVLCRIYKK
In short: as §1

GST-WRKY1(266-371) = GST-WRKY1(266-371) (Arabidopsis thaliana, UniProt Q9SI37 266-371); conditions: protein: recombinant; tags: GST; dsDNA, one strand shown
GST-WRKY1(266-371), sequence (Q9SI37 266-371): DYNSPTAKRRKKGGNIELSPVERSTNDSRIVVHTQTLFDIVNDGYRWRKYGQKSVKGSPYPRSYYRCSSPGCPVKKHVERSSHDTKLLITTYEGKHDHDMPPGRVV
In short: as §1

GST-NTL6(1-168), sequence (Q9SCK6 1-168): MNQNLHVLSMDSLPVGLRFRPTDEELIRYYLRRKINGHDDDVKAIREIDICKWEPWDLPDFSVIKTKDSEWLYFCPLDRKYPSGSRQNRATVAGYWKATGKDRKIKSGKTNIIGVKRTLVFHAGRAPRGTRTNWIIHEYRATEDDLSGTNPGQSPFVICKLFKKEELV

| Sequence | binding signal (GST-NTL6(1-168)) [E-score] | binding signal (GST-ANAC055(1-171)) [E-score] | binding signal (GST-ATAF1 NAC domain) [E-score] | binding signal [1] [E-score] | binding signal (GST-NST2(1-184)) [E-score] | binding signal (GST-SND1(1-203)) [E-score] | binding signal (GST-VND3 NAC domain) [E-score] | binding signal (GST-VND7 NAC domain) [E-score] | binding signal (GST-ANAC092(1-176)) [E-score] | binding signal (GST-NAP(1-166)) [E-score] | binding signal (GST-NTL8 NAC domain) [E-score] | binding signal (GST-ANAC019 NAC domain) [E-score] | binding signal (GST-WRKY1(266-371)) [E-score] |
| --- | --- | --- | --- | --- | --- | --- | --- | --- | --- | --- | --- | --- | --- |
| ATTTCTTA | 0.409 | 0.0799 | 0.19 | 0.185 | 0.126 | 0.225 | 0.0914 | 0.148 |  |  |  |  |  |
| ATACGCCA |  | 0.22 | 0.331 | 0.455 | 0.283 | 0.398 | 0.192 | 0.247 | 0.455 | 0.201 | 0.0758 |  |  |
| CTTCCTTA | 0.447 |  |  | 0.104 | 0.151 | 0.21 | 0.0785 |  | 0.158 |  | 0.223 | 0.0721 | 0.0845 |
| AAGTCAGA | 0.0583 | 0.073 |  | 0.14 | 0.132 | 0.0642 | 0.166 |  | 0.0562 |  |  | 0.0582 | 0.455 |
| CTTTACGC |  |  |  | 0.302 | 0.193 | 0.408 | 0.0839 | 0.137 | 0.294 | 0.081 |  | 0.0905 |  |
| ATGCGTAA |  | 0.108 | 0.115 | 0.356 | 0.243 | 0.436 | 0.217 | 0.188 | 0.319 | 0.175 |  |  |  |
| CCTTACCC | 0.366 |  |  | 0.0872 |  | 0.167 | 0.0668 | 0.0637 |  |  | 0.404 |  |  |
| ATGGCGTA |  |  | 0.185 | 0.426 | 0.299 | 0.452 | 0.149 | 0.192 | 0.393 | 0.184 |  |  |  |
| GTACGCGA |  | 0.0563 | 0.234 | 0.4 | 0.129 | 0.288 | 0.11 | 0.133 | 0.245 | 0.188 |  |  |  |
| CACGCCAA |  | 0.159 | 0.16 | 0.451 | 0.3 | 0.334 | 0.0966 | 0.114 | 0.443 | 0.114 | 0.0657 | 0.185 |  |
| AGCGTAAA |  |  | 0.12 | 0.241 | 0.244 | 0.413 | 0.15 | 0.119 | 0.223 | 0.126 |  | 0.0508 |  |
| TTAAGAAA | 0.461 | 0.0935 | 0.195 | 0.227 | 0.142 | 0.367 | 0.0817 |  | 0.151 |  | 0.273 |  | 0.116 |
| ACGCTACT |  | 0.226 | 0.288 | 0.425 | 0.314 | 0.394 | 0.241 |  | 0.385 | 0.236 | 0.0894 | 0.123 | 0.092 |
| AATACTTA | 0.405 | 0.162 | 0.254 | 0.104 | 0.0916 | 0.0985 | 0.187 | 0.0602 |  |  | 0.0845 | 0.135 |  |
| TCGGTCAA | 0.0645 | 0.0819 |  |  | 0.0703 | 0.0612 | 0.0724 |  | 0.132 | 0.097 |  |  | 0.49 |
